Mcl1-Bid inh – disrupts binding of human Mcl-1 to Bid peptide. TR-FRET Mcl-1/Bid-Dy647 peptide binding, 1536-well. inhibition, % at 21.7 µM. hit rate 0.97% among 220,000. AID 1021;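 active = compounds that cut the binding signal by more than half at the single screening dose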;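 note: His-tagged Mcl-1 with europium anti-His antibody binding Bid BH3 peptide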
Target sequence (Q07820 whole entry, looked up): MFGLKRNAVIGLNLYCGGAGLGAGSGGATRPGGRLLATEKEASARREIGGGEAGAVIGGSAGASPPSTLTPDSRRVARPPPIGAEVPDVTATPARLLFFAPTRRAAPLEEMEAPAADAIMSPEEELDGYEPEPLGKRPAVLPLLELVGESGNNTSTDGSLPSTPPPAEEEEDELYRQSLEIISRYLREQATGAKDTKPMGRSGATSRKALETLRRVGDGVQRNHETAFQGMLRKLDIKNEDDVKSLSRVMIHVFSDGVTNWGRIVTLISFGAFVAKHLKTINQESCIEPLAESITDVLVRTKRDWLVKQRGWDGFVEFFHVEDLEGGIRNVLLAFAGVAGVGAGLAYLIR
Mcl1 Noxa PPI – Mcl-1/Noxa interaction inhibition | TR-FRET Mcl-1/Noxa peptide binding, 2 h | inhibition, % at 21.7 µM | Q07820 | hit rate 1.5% among 220,000;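 active = compounds that cut the protein-peptide binding signal by more than 50% relative to plate controls in a single-dose test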;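 note: His-tagged Mcl-1 with rhodamine Noxa BH3 peptide and terbium anti-His antibody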
GLD-1 TGE inh – GLD-1-TGE RNA interaction inhibition (C. elegans). AID 2280. Q17339. hit rate 0.44% among 320,000. inhibition, % at 5.96 µM. purified GLD-1 + fluorescein TGE RNA, fluorescence polarization;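 active = percent inhibition above a per-plate cutoff, the plate mean of test compounds plus 3 SD, cut at about 30% in these data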
MCL1-BIM inh – disrupts human MCL1 binding to BIM-BH3 peptide; GST-MCL1 / FITC-Bim-BH3 fluorescence polarization; Q07820; inhibition, % at 10.9 µM; hit rate 0.68% among 320,000;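 active = inhibition above the mean inhibition of all tested compounds plus 3 SD, set per campaign, cut at about 40% in these data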;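 note: higher means more loss of mP so more displacement of Bim peptide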
Mcl-1 Bim block – disrupts Bim peptide binding to human Mcl-1 | Q07820 | Bead-based flow cytometry, Bim peptide-Mcl-1 binding | inhibition, % at 10 µM | hit rate 0.1% among 190,000; in the data active = inhibition above about 40%
BCLXL inh – blocks human Bcl-xL binding to Bim BH3 peptide; inhibition, % at 10.9 µM; hit rate 0.7% among 320,000; Q07817; GST-Bcl-xL / FITC-Bim BH3 peptide fluorescence polarization;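 active = inhibition above the mean of all tested compounds plus 3 SD, cutoff set per campaign, cut at about 30% in these data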;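 note: inhibitors lower millipolarization by displacing the labeled peptide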
Of the large screens only hits and unclear results are named; the others gave an inactive call. The list is not random: actives were taken first. Their share in the collection is about 2.3%.

O=C1NC(=O)C(c2cccs2)(c2cccs2)N1	none (no result: Mcl1-Bid inh, Mcl1 Noxa PPI, Mcl-1 Bim block)
CC[C@@]1(C(=O)OC)N[C@H](CN(C)S(=O)(=O)c2ccccc2)[C@@H]2C(=O)N(C)C(=O)[C@@H]21	none (no result: Mcl1-Bid inh, Mcl1 Noxa PPI, MCL1-BIM inh, Mcl-1 Bim block, BCLXL inh)
Cc1ccn(C)c(=N)c1	none (no result: Mcl-1 Bim block)
Cc1ccc(/C=N/Nc2ccnc3cc(Cl)ccc23)c(C)c1	Mcl1-Bid inh 63, Mcl1 Noxa PPI 56
CC(C)c1ccc(NS(=O)(=O)c2ccc3[nH]cc(C(=O)N4CCC(C(N)=O)CC4)c(=O)c3c2)cc1	Mcl1-Bid inh 59
CC1CC(C)(C)NC(=S)N1CCC(=O)N1CCc2ccccc2C1 (stereo not given)	none
Cc1cc(C)c(S(=O)(=O)/N=C2\C=C(Nc3ccc(C(=O)O)cc3)C(=O)c3ccccc32)c(C)c1	none (no result: Mcl1-Bid inh, Mcl1 Noxa PPI, Mcl-1 Bim block)
Cc1nn(-c2ccccc2[N+](=O)[O-])c(=O)c2ccccc12	none
Cc1ccc(-c2cc(C(=O)NC3=NCCS3)c3ccccc3n2)cc1C	BCLXL inh 90
O=c1c2cc(Br)cc(Br)c2oc2nc3n(c(=O)c12)CCCS3	none
CCCN(CCC)CCNC(=O)C1CC(=O)N(c2ccc(OC)cc2)C1c1ccc(OC)cc1 (stereo not given)	Mcl1-Bid inh 60
CCn1cc(S(=O)(=O)Nc2ccc(Cl)cc2F)cn1	none (no result: Mcl1-Bid inh, Mcl1 Noxa PPI, Mcl-1 Bim block)
COc1ccc(N2CCN(C(=O)COC(=O)CNC(=O)c3ccc(C)cc3)CC2)cc1	none (no result: Mcl1-Bid inh, Mcl1 Noxa PPI, Mcl-1 Bim block)
CCN(CC)CC(=O)NC12CC3CC(CC(C3)C1)C2	Mcl1-Bid inh 63
COc1cccc(C(=O)N2CCC(n3nccc3NC(=O)CCOc3ccccc3)CC2)c1	none (no result: Mcl1-Bid inh, Mcl1 Noxa PPI, Mcl-1 Bim block)
CCn1c(=S)[nH]c2sc3c(c2c1=O)CCCC3	none (no result: Mcl1-Bid inh, Mcl1 Noxa PPI, Mcl-1 Bim block)
COc1ccc(N(CC(=O)Nc2cccnc2)S(=O)(=O)c2ccccc2)cc1OC	none (no result: Mcl1-Bid inh, Mcl1 Noxa PPI, Mcl-1 Bim block)
COc1ccc(C)cc1NC(=O)CCS(=O)(=O)c1ccc2c(c1)oc(=O)n2C	none (no result: Mcl1-Bid inh, Mcl1 Noxa PPI, Mcl-1 Bim block)
O=C(c1ccc2c(c1)OCCO2)N1CCN(c2ncc(C(F)(F)F)cc2Cl)CC1	none (no result: Mcl1-Bid inh, Mcl1 Noxa PPI, Mcl-1 Bim block)
Cc1ccc(C2=NC(=O)/C(=C/c3cc(O)c(O)c(Br)c3)S2)cc1	Mcl1 Noxa PPI 95 (no result: GLD-1 TGE inh, MCL1-BIM inh, BCLXL inh)
O=C(O)[C@H](Cc1ccccc1)NC(=O)N1CCN(c2ccc(F)cc2)CC1	none (no result: Mcl-1 Bim block)
CC(C)(C)C(=O)NC(=S)NNC(=O)c1ccc(Cl)cc1Cl	none
COCCCNC(=O)c1ccc(CS(=O)(=O)Cc2cccc(C)c2)o1	none
O=C1SC(SCc2ccccc2)=N/C1=C\c1ccc(C(=O)O)cc1	none
COc1ccc(C2CC(=O)C3=C(C2)Nc2ccccc2NC3c2coc3ccccc3c2=O)cc1OC (stereo not given)	Mcl-1 Bim block 42
Cc1ccc(S(=O)(=O)CCC(=O)OCC(=O)Nc2ncc(Cl)cc2Cl)cc1	Mcl1-Bid inh 87.3
COCCn1cc(C(=O)N2CCC(C)CC2)c2c3ccccc3n(C)c2c1=O	Mcl1-Bid inh 95.1
Cc1ccc(S(=O)(=O)/N=C2/C=C(C3C(=O)CC(C)(C)CC3=O)C(=O)c3ccccc32)cc1	Mcl1 Noxa PPI 80
CCN1CCCC1Cn1cnc2c([nH]c3ccc(OC)cc32)c1=O (stereo not given)	none (no result: Mcl-1 Bim block)
O=S(=O)(Nc1cc(Sc2cccc3cccnc23)c(O)c2ccccc12)c1ccc(F)cc1	Mcl1 Noxa PPI 51
O=C(Nc1ccc(S(=O)(=O)Nc2nccs2)cc1)c1ccc(=O)[nH]c1	Mcl1 Noxa PPI 62
CCOC(=O)N1CCN(c2nc3ccc(C(=O)c4ccccc4)cc3n3cnnc23)CC1	none (no result: Mcl-1 Bim block)
CN(C)c1ccc(/C=N/NC(=O)c2cccc(C(=O)N/N=C/c3ccc(N(C)C)cc3)n2)cc1	Mcl1 Noxa PPI 82
O=C(N/C(=C/c1cccc([N+](=O)[O-])c1)C(=O)N1CCOCC1)c1ccccc1Br	none (no result: Mcl1-Bid inh, Mcl1 Noxa PPI, Mcl-1 Bim block)
O=C1c2cccc3cccc(c23)C(=O)N1c1ccc(O)cc1	none (no result: Mcl1-Bid inh, Mcl1 Noxa PPI, Mcl-1 Bim block)
Cc1c(C)c2cc(Cl)c(O)c(CN(C)C)c2oc1=O	none
NS(=O)(=O)c1ccc(C(=O)Nc2ccc(-c3nc4cccnc4s3)cc2)cc1	Mcl1-Bid inh 52 (no result: Mcl-1 Bim block)
COc1ccc(C(=O)NCc2nnc(SCC(=O)N3CCCCC3)o2)cc1OC	Mcl1-Bid inh 83
COc1ccc(C=NCCC2(O)CC(C)N(C)CC2C)cc1 (stereo not given)	MCL1-BIM inh 41.1, BCLXL inh 31.2

Assay outcomes as filed in PubChem.
